Vc quorum ag: quorum light induction in luxS cqsA deficient V. cholerae; 0.16% of 350,000 active; AID 588436; V. cholerae BH1578 lux reporter, luminescence, 6 h; activation, % at 18.7 µM; in the data active = activation mostly above about 9.7%, no sharp cut-off; inconclusive = no clear call, values can overlap the other calls; inactive = mostly below about 3.7%
PrPC TRFRET: reduces human prion protein on the cell surface | P04156 | cell surface PrPC, TR-FRET read-out | inhibition, % at 13.8 µM | 0.43% of 370,000 active; in the data active = inhibition above about 24%; also: 0% = median of the test wells and 100% = reference compound wells
PrP 5UTR inh: suppresses PrP 5' UTR mRNA reporter expression | inhibition, % (concentration not given with the values) | 0.35% of 340,000 active | AID 488862 | cell-based PrP 5' UTR mRNA reporter, plate reader; in the data active = inhibition above about 52%; also: 0 = median of the neutral control wells
SSB-PriA inh: blocks PriA binding to SSB C-terminal tail. inhibition, % at 33 µM. AID 1272365. 0.6% of 430,000 active. AlphaScreen SSBct-PriA binding, biotinylated peptide; in the data active = inhibition mostly above about 37%, no sharp cut-off; inactive = mostly below about 20%;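 also: plate controls were negative control peptide for no effect and reference peptide for full effect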
FadD28 FP inh: M. tuberculosis FadD28 bisubstrate binding inhibition; FadD28 bisubstrate probe binding, fluorescence polarization; inhibition, % at 12.5 µM; 0.22% of 360,000 active; in the data active = inhibition above about 8.5%, passing the limit was not always enough; inconclusive = no clear call, values can overlap the other calls
PrPC confirm: confirmation of inhibitors of cell surface human prion protein; inhibition, % at 13.8 µM; shares compounds with PrPC TRFRET; cell surface PrPC level, TR-FRET; 65% of 1,500 active; in the data active = inhibition above about 25%
LD9 cytotox: kills or reduces viability of LD9 cells in PrPc counter-screen; AID 743201; inhibition, % at 13.8 µM; shares compounds with PrPC TRFRET; 29% of 1,500 active; LD9 cells cytotoxicity, luminescence viability; in the data active = inhibition above about 9.5%
The depositor's hits bear a star. This is a sample that favours compounds with a hit; in the whole collection about 1.4% have one here.

`O=C(NC(Nc1nc2ccc([N+](=O)[O-])cc2s1)(C(F)(F)F)C(F)(F)F)c1cccnc1` gave Vc quorum ag -0.3, PrPC TRFRET 42.1*, PrP 5UTR inh 4.8, SSB-PriA inh 3.3, FadD28 FP inh -1.1, PrPC confirm 52.2* and LD9 cytotox 59.3*.
`Cc1nc2ccc(N=Cc3cccc4ccccc34)cc2s1` gave SSB-PriA inh 13.0.
`Cc1ccc(C(=O)Nc2ccc3cn[nH]c3c2)cc1S(=O)(=O)N1CCCCC1` gave Vc quorum ag inactive, PrPC TRFRET 25.6*, PrP 5UTR inh -51.3, SSB-PriA inh 10.6, FadD28 FP inh -12.6, PrPC confirm 18.1 and LD9 cytotox 0.5.
`O=C(NCC(=O)N1CCS[C@H](c2ccccc2F)CC1)c1ccccc1` gave SSB-PriA inh 2.0.
Screening CCOC(=O)c1ccccc1NC(=O)c1ccc(=O)n(Cc2cccc(F)c2)n1 returned SSB-PriA inh 1.0.
`COc1ccc(C(=O)N2CCN(c3ncnc4c(-c5ccccc5)nsc34)CC2)cc1` gave Vc quorum ag inactive, PrPC TRFRET 2.0, PrP 5UTR inh -23.3, SSB-PriA inh -7.5 and FadD28 FP inh 0.2.
`Cc1cccc(CS(=O)(=O)c2ncc(Cl)c(C(=O)NCc3ccccc3)n2)c1` gave Vc quorum ag -0.5, PrPC TRFRET 25.9*, PrP 5UTR inh -0.8, SSB-PriA inh -6.5, FadD28 FP inh 0.5, PrPC confirm 5.4 and LD9 cytotox 45.7*.
`O=C1CN(C(=O)C2CN(C(=O)c3ccc4c(c3)OCO4)C2)CCN1` gave SSB-PriA inh -10.0.
`C=C1[C@@H](C)C2[C@H](Cc3ccccc3)NC(=O)[C@]23[C@H](OC(C)=O)/C=C/[C@@](C)(O)C(=O)[C@@H](C)C/C=C/[C@H]3[C@@H]1O` (stereo partly specified) gave PrPC TRFRET 43.4*, PrPC confirm 37.8* and LD9 cytotox 1.8.
Screening CC12CCC(O)CC1CCC1C2CCC2(C)C(C3=CC(=O)OC3)C(O)CC12O (stereo unspecified) returned Vc quorum ag inactive, PrPC TRFRET 7.7, PrP 5UTR inh 0.2, SSB-PriA inh -6.3 and FadD28 FP inh -1.0.
Screening CCOC(=O)[C@]12Cc3cc(Cl)ccc3[C@H]1N(C)C(=O)c1cc(OC)ccc12 returned PrPC TRFRET -5.1.
`Cc1cc2ccccc2n1CCNC(=O)Nc1cn(C)c2ccccc12` gave SSB-PriA inh 5.0.
Screening Fc1ccc(-n2nnnc2-c2cnc(-c3cccs3)nc2C(F)(F)F)cc1 returned Vc quorum ag -7.1, PrPC TRFRET 52.7*, PrP 5UTR inh -6.6, SSB-PriA inh -14.2, FadD28 FP inh -1.0, PrPC confirm 48.2* and LD9 cytotox 39.7*.
`Cc1csc(NC(=O)CSc2nc(C(C)C)nc3ccccc23)n1` gave Vc quorum ag -0.3, PrPC TRFRET 83.9*, PrP 5UTR inh -17.6, SSB-PriA inh 0.5, FadD28 FP inh -5.2, PrPC confirm 105.1* and LD9 cytotox -4.7.
Screening CC(=O)c1sccc1NC(=O)c1ccccc1C(=O)O returned Vc quorum ag -0.5, PrPC TRFRET 47.0*, PrP 5UTR inh -7.6, SSB-PriA inh -8.4, FadD28 FP inh -0.7, PrPC confirm 109.0* and LD9 cytotox -5.6.
COc1ccc(C)cc1NC(=O)CSc1nnc(-c2ccccn2)n1Cc1ccco1 was read as Vc quorum ag -2.8, PrPC TRFRET 5.0, PrP 5UTR inh -62.8, SSB-PriA inh -3.0 and FadD28 FP inh -3.5.
CCOC(=O)C(CC)Sc1cc(C)nc2ccc(OC)cc12 (stereo unspecified) was read as Vc quorum ag inactive, PrPC TRFRET 31.8*, PrP 5UTR inh 7.0, SSB-PriA inh -6.6, FadD28 FP inh -2.3, PrPC confirm 60.2* and LD9 cytotox -9.1.
Screening CN(C)C(=O)CSc1ncnc2scc(-c3ccccc3)c12 returned Vc quorum ag -0.5, PrPC TRFRET 5.1, PrP 5UTR inh -22.9, SSB-PriA inh -4.1 and FadD28 FP inh -3.2.
`O=C(/C=C/c1cccs1)Nc1cccc(NC(=O)/C=C/c2cccs2)n1` gave Vc quorum ag -0.4, PrPC TRFRET 6.4, PrP 5UTR inh -69.9, SSB-PriA inh -1.3 and FadD28 FP inh -3.0.
`CC1CC1C(=O)Nc1nc(-c2cccs2)c(-c2cccs2)s1` (stereo unspecified) gave Vc quorum ag inactive, PrPC TRFRET 25.4*, PrP 5UTR inh -14.6, SSB-PriA inh -16.0, FadD28 FP inh 4.4, PrPC confirm 12.3 and LD9 cytotox -2.8.
For CC[C@H](C)[C@@H]1NC(=O)CNC(=O)c2csc(n2)[C@H](C(C)(C)O)OC(=O)C(C)(C)[C@H](CCCC(C)(Cl)Cl)OC(=O)c2csc1n2 the results were PrPC TRFRET 34.2*, FadD28 FP inh -3.8, PrPC confirm 25.6* and LD9 cytotox 8.8.
COC(=O)c1sc(NC(=O)C2CCCCC2C(=O)O)c(C(=O)OC)c1C (stereo unspecified) was read as Vc quorum ag inactive, PrPC TRFRET 27.4*, PrP 5UTR inh -20.0, SSB-PriA inh -19.2, FadD28 FP inh -3.5, PrPC confirm 41.9* and LD9 cytotox -9.2.
Screening COCCn1c(SCC(=O)N2CC(=O)Nc3ccccc32)nc2ccccc2c1=O returned Vc quorum ag -0.2, PrPC TRFRET -2.5, PrP 5UTR inh -14.8, SSB-PriA inh 1.1 and FadD28 FP inh -2.3.
Screening Cc1sc2ncnc(SCC(=O)N3CCCC3=O)c2c1C returned Vc quorum ag -0.4, PrPC TRFRET 26.8*, PrP 5UTR inh -14.9, SSB-PriA inh -23.3, FadD28 FP inh -4.1, PrPC confirm 40.2* and LD9 cytotox -3.0.
Cc1cc(OCc2ccccc2)ccc1/C(O)=C1/C(=O)C(=O)N(Cc2cccnc2)C1c1ccncc1 (stereo unspecified) was read as Vc quorum ag inactive, PrPC TRFRET 33.5*, PrP 5UTR inh -6.5, FadD28 FP inh -1.2, PrPC confirm 53.6* and LD9 cytotox -2.5.
Screening O=C(c1cccc(Oc2ccccn2)c1)N1CCN(C(=O)C2CC2)CC1 returned SSB-PriA inh -4.0.
For N#Cc1ccc(-c2nc3ccc(Br)cn3c2Cc2cccc(F)c2)cc1 the results were PrPC TRFRET 29.2*, FadD28 FP inh -5.1, PrPC confirm 88.1* and LD9 cytotox 1.3.
Cc1ccc(CNC(=O)C(=O)NCC(=O)N2CCOC(c3ccccc3)C2)cc1 (stereo unspecified) was read as SSB-PriA inh -4.0.
COc1ccc(S(=O)(=O)Nc2ccc3c(c2)N(C(=O)C(C)(C)C)CC3)cc1Cl was read as SSB-PriA inh 3.0.
Cc1cc2sc(C(=O)O)c(C)c2s1 was read as Vc quorum ag inactive, PrPC TRFRET 30.1*, PrP 5UTR inh -0.6, SSB-PriA inh 1.2, FadD28 FP inh -0.6, PrPC confirm 41.6* and LD9 cytotox -6.3.
Screening O=C1C2C3C=CC(CC3)C2C(=O)N1c1ccccc1 (stereo unspecified) returned Vc quorum ag -0.5, PrPC TRFRET -4.2, PrP 5UTR inh -15.6, SSB-PriA inh 5.4 and FadD28 FP inh -0.5.
COc1ccccc1OC(C)C(=O)Nc1nc(-c2ccc(S(=O)(=O)N3CCOCC3)cc2)cs1 (stereo unspecified) was read as Vc quorum ag -0.2, PrPC TRFRET 7.2, PrP 5UTR inh -16.4, SSB-PriA inh -4.3 and FadD28 FP inh -1.3.
Screening COc1cc2nc(C3CCC3)nc(N3CCN(c4ccccn4)CC3)c2cc1OC returned Vc quorum ag -0.8, PrP 5UTR inh -20.2, SSB-PriA inh 16.4 and FadD28 FP inh -4.3.
